{
  "source": "paper PMC10313831",
  "about": "“ssDNA accessibility of Rad51 is regulated by orchestrating multiple RPA dynamics”",
  "data": [
    {"molecular_target": "RPA (Rfa1-Rfa2-Rfa3) (Saccharomyces cerevisiae, UniProt P22336;P26754;P26755 1-621;1-273;1-122)", "sequence (P22336 whole entry, chain 1 of 3)": "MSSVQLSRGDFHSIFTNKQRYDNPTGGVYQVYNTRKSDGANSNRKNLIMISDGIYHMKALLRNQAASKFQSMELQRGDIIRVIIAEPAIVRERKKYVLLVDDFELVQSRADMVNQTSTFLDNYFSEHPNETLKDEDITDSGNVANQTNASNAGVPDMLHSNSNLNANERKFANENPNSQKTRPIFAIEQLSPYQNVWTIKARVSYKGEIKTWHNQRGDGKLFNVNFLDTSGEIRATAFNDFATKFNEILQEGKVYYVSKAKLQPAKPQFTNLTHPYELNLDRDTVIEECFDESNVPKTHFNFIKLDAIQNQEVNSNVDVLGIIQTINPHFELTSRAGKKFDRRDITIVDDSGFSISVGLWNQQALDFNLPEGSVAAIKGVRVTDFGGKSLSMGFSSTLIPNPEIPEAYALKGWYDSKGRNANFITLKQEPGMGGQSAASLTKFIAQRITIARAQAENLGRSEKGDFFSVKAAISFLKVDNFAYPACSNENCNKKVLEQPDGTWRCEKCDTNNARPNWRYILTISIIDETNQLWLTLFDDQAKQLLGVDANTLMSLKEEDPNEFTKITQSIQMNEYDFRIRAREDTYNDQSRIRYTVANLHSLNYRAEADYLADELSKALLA", "sequence (P26754 whole entry, chain 2 of 3)": "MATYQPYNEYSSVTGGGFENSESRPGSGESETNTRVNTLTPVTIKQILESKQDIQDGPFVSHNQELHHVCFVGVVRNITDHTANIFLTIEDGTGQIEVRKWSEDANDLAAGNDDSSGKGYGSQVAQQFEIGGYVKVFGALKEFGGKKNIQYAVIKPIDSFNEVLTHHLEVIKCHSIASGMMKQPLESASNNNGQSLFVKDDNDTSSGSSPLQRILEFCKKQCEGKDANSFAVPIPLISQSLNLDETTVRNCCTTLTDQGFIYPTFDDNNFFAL", "sequence (P26755 whole entry, chain 3 of 3)": "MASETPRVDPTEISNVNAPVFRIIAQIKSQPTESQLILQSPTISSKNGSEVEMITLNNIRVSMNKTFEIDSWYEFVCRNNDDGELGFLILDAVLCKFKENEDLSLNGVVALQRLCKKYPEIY", "assay": "EMSA; 10 nM RPA, 150 mM KCl; 20 mM Tris-HCl pH 7.5, 150 mM KCl (15 mM in Supp. Fig. 1b), 1 mM DTT, 100 ug/mL BSA, 5 nM ssDNA, 30 C 10 min; 4% native gel in 0.2x TBE; high values mean tight binding", "conditions": "protein: recombinant; copies: 1;1;1; label: 5'-32P; ssDNA", "units": {"binding signal": "% bound"}, "values": [
      {"sequence": "TTTTTTTTTT", "binding signal": 1.24},
      {"sequence": "TTTTTTTTTTTTTTTTTT", "binding signal": 39.7},
      {"sequence": "TTTTTTTTTTTTTT", "binding signal": "3.33 ± 2.59"}
    ]}
  ]
}
